Our source for the growth values is PubChem BioAssay (NCI).

About 83,000 compounds went through this panel and 20% of them were active in at least one assay; those are over-represented in the sample as a whole.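 Plates (96-well) were seeded with cells, treated with compound at one concentration, and incubated for 48 hours before percent growth was determined.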 Activity calls are given as the source filed them. The calls were made as follows: active = growth percent below 10; inactive = the rest.

For the experiment, the system named is UACC-62 melanoma. Description: NCI-60 one-dose screen, 48 h (100 = growth as untreated, 0 = no growth, -100 = all killed). As to conditions: 10 µM unless noted.
Take `FC(F)(F)c1cc(-c2nnc3n2N=C(N2CCCC2)CS3)cc(C(F)(F)F)c1`: the growth was 69.1% (inactive). The result for `Clc1ccc(C2=NN(c3ccc(Cl)cc3)C(c3cccc(Nc4ccnc5cc(Cl)ccc45)c3)C2)cc1` (stereo not given) reads 88.3% (inactive); that for `C=CCN(/C=C/CN(CC=C)CC=C)CC=C`, 101% (inactive). With `COc1ccc(-c2nnc3c4[nH]cnc4ncn23)c(OC)c1` the figure was 23.7% (inactive); with `Cc1ccc(S(=O)(=O)NCCN2c3nc4ccccc4cc3Sc3cc4ccccc4nc32)cc1`, 66.9% (inactive); with `O=C(CNC(=O)c1cccc2ccccc12)Nc1ccccc1Oc1cccc(O)c1`, 44.9% [5 µM] (inactive). As to `COc1ccc2c(=O)c(OC)c(-c3cc(OC)c(OC)c(OC)c3)oc2c1`, the growth is 70.5% (inactive). With `COc1cnc2c(c1)C(=O)c1c-2n(CCCN2CCC(O)CC2)c(=O)c2cc(F)ccc12` the figure was -40.8% (active); with `O=C(/C=C/c1c(-c2ccccc2)[nH]c2ccccc12)S(=O)(=O)c1ccccc1`, 39.1% (inactive); with `O=C(Nc1nc2c(C(F)(F)F)cccc2s1)c1cc(Cl)ccc1O`, -37.3% (active). With `CCN(CC)CCOCC[C@H]1CC[C@H]2[C@@H]3[C@H](C)Cc4cc(OS(N)(=O)=O)ccc4[C@H]3CC[C@]12C` the figure was -79.7% (active); with `NS(=O)(=O)c1ccc(N2CC(c3nc4ccccc4[nH]3)CC2=O)cc1` (stereo not given), 97.4% (inactive); with `COc1cnc2c(c1)C(=O)c1c-2n(CCCN2CCCC2)c(=O)c2cc(F)ccc12`, -27.8% (active). The result for `COc1ccc(-n2cnc3cc(C(=O)N4CCCCC4)ccc32)cc1` reads 101% (inactive); that for `COc1cc(-c2n[nH]nc2-c2ccccn2)cc(OC)c1OC`, 87.3% (inactive); that for `COc1cc(C2=NN(C=O)C(c3cccc(Nc4ccnc5cc(Cl)ccc45)c3)C2)cc(OC)c1OC` (stereo not given), 96.4% (inactive). As for `Cc1sc2nc(NCc3ccccc3)[nH]c(=O)c2c1C`, the growth was 42.5% (inactive). In the case of `CC(=O)N1N=C(c2ccc(Nc3nc(NCCO)nc(NCCO)n3)cc2)CC1c1ccc(Cl)cc1` (stereo not given), the growth was 107% (inactive). The result for `COc1ccc(N2CCN(CC(=O)N3CCN(c4nnc(-c5ccc(Cl)cc5)c(-c5ccc(Cl)cc5)n4)CC3)CC2)cc1` reads 66.6% (inactive); that for `C1CCC(C(CC2CCCCN2)C2CCCCC2)CC1` (stereo not given), -7.18% (active).

With `Cc1cc2c(cc1C)[n+](Cc1ccc3ccccc3c1)cn2Cc1ccc2ccccc2c1`, the growth was -80.5% (active). The result for `COc1ccc(Oc2ccccc2NC(=O)CNC(=O)c2cccc3ccccc23)cc1` reads 37.5% [5 µM] (inactive); that for `COc1cccc(N2CCN(CC(=O)N3CCN(c4nnc(-c5ccc(Cl)cc5)c(-c5ccc(Cl)cc5)n4)CC3)CC2)c1`, 70.4% (inactive).

With `CC(=O)N1N=C(c2ccc3c(c2)OCO3)CC1c1c(C)nn(-c2ccccc2)c1N(C)Cc1ccccc1` (stereo not given), the growth is 49.5% (inactive).

`COc1ccc(C(=O)/C=C/c2cccc(Nc3ccnc4cc(Cl)ccc34)c2)cc1`: the growth was 27.8% (inactive). The result for `COc1cc(C2CC(C3C(=O)N(C)C(=O)N(C)C3=O)=NN2c2cc(Cl)cc(Cl)c2)cc(OC)c1OC` (stereo not given) reads 75.6% (inactive); that for `O=C1NC(=O)/C(=C\c2ccco2)S1`, 91.7% (inactive); that for `COc1ccc2nc(-c3ccc(Cl)cc3)cc(-c3nnc(SCC(=O)Nc4ccc(C(C)=O)cc4)n3-c3ccccc3)c2c1`, 97.7% (inactive). With `O=C(CNC(=O)c1cccc2ccccc12)Nc1ccccc1Cc1ccccc1` the figure was 51.3% [5 µM] (inactive); with `CCCCc1n(Cc2ccc3ccccc3c2)cc[n+]1Cc1ccc2ccccc2c1`, -85.9% (active). The result for `COc1cc(C2CC(C3C(=O)N(C)C(=O)N(C)C3=O)=NN2C=O)cc(OC)c1OC` (stereo not given) reads 93.9% (inactive); that for `Nc1ncnc2c1CN(Cc1ccccc1)CC2`, 107% (inactive).

With `CCOC(=O)c1sc(NC(=O)COc2cccc(/C=C3\Cc4ccc(Cl)cc4C3=O)c2)nc1C`, the growth is 95.8% (inactive). Turning to `COC(=O)[C@H](CCCCNC(=O)OCc1ccccc1)NC(=O)[C@@H](NC(=O)Nc1cc(C(F)(F)F)cc(C(F)(F)F)c1)C(C)C`, the growth was -83.6% [100 µM] (active). In the case of `CCN(CC)c1ccc(C(=C2C=CC(=[N+](CC)Cc3cccc(S(=O)(=O)O)c3)C=C2)c2ccc(N(CC)Cc3cccc(S(=O)(=O)O)c3)cc2)cc1`, the growth was 63.8% (inactive). The result for `O=C(CNC(=O)c1cccc2ccccc12)Nc1ccccc1Oc1ccc(O)cc1` reads 55% [5 µM] (inactive); that for `COc1cc(C(=O)/C=C/c2cccc(Nc3ccnc4cc(Cl)ccc34)c2)cc(OC)c1OC`, 22.5% (inactive). With `CN1C(=O)C(C2=NN(C=O)C(c3ccc(F)cc3)C2)C(=O)N(C)C1=O` (stereo not given) the figure was 100% (inactive).

Regarding `O=CN1N=C(c2ccc(Nc3ccnc4cc(Cl)ccc34)cc2)CC1c1ccc(Cl)cc1` (stereo not given), the growth was 28.7% (inactive). The result for `COc1cccc(-c2nc3cc(NC(=O)c4ccc(Cl)c(C#N)c4)ccc3o2)c1` reads 38.6% (inactive).
